Screening results deposited in PubChem by National Center for Advancing Translational Sciences (NCATS).
D3 antag = qHTS of D3 Dopamine Receptor Antagonist: qHTS; D(3) dopamine receptor (Homo sapiens), P35462; D3R cells, DiscoveRx beta-arrestin luminescence, antagonist mode; active compounds read low; max response, negative = inhibition, %; hit rate 2.5% among 360,000; AID 652054, 2013; in the data active = max response below about -50%; inconclusive = no clear call, values can overlap the other calls; also: % is scaled to controls: 0 for no effect and ±100 for the full control effect
Target sequence (P35462 whole entry, looked up): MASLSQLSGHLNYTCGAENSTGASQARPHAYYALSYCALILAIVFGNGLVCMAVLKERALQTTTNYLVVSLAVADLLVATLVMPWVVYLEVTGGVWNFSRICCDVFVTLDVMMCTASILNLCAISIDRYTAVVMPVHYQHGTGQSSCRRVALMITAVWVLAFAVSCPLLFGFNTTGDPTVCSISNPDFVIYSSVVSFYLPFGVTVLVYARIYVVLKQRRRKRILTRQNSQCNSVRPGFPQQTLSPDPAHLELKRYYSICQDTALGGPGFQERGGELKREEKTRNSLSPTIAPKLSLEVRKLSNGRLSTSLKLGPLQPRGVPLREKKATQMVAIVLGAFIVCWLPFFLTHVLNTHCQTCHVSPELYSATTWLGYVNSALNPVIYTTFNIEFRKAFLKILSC
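Cells expressing the human receptor were seeded at 1500 cells/well, incubated overnight at 37 degrees C in 5% CO2, then exposed to library compounds with dopamine controls for 90 minutes at 37 degrees C before luminescent detection.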
Rango dissoc inh = qHTS Assay for Inhibitors of RanGTP induced Rango (Ran-regulated importin-beta cargo) - Importin beta complex dissociation; Snurportin-1 (Homo sapiens) + GTP-binding nuclear protein Ran (Homo sapiens) + Importin …; Biochemical FRET Rango-importin beta, RanGTP-induced dissociation; Potency, µM (doses to about 46.1 µM), inactives show at the top dose activity change, negative = inhibition; hit rate 0.071% among 340,000; also: potency is read from the fitted curve at half-maximal effect; % of control where 0% means no effect; nearly all actives have a fitted effect of over 45% in size
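Two FRET readings bracket the reaction: one 5 min after compound meets Rango–importin beta, another 45 min after RanGTP-RCC1 (0.6 uM Ran, 0.2 uM RCC1, 2 mM GTP) is added. Only the second defines inhibition.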
D3 ag = qHTS of D3 Dopamine Receptor Agonist: qHTS | D(3) dopamine receptor (Homo sapiens), P35462 | D3R DiscoveRx beta-arrestin cells, luminescence, 90 min | max activation, % | hit rate 0.58% among 410,000 | AID 652048, 2013; in the data active = max activation above about 30%; also: 0% is about no effect
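Agonist mode: compounds and dopamine controls were applied to plated cells for 90 min at 37 degrees C after an overnight attachment at 1500 cells/well. Luminescent read-out followed 30 - 60 minutes at room temperature with DiscoveRx detection reagent.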
TSG101-PTAP inh = qHTS Assay for Iinhibitors of HIV-1 Budding by Blocking the Interaction of PTAP/TSG101; Tumor susceptibility gene 101 protein (Homo sapiens), Q99816; 340,000 tested, under 10 active; Fluorescence polarization, FITC-PTAP peptide / Tsg101 binding; Potency, µM (top dose mostly 115 µM), inactives show top-dose activity change, negative = inhibition, hits mostly inhibitors; AID 493005, 2010; active = well fitted inhibition curve with a large enough effect in the main read-out, with a control signal flat, not every such curve was filed as active; inconclusive = small, poorly fitted or top-dose-only effect, or effect the other way, or a change in a side signal; inactive = no such curve, though single readings can be large or run the other way; also: potency is read from the fitted curve at half-maximal effect; % of control where 0% means no effect
Target sequence (Q99816 whole entry, looked up): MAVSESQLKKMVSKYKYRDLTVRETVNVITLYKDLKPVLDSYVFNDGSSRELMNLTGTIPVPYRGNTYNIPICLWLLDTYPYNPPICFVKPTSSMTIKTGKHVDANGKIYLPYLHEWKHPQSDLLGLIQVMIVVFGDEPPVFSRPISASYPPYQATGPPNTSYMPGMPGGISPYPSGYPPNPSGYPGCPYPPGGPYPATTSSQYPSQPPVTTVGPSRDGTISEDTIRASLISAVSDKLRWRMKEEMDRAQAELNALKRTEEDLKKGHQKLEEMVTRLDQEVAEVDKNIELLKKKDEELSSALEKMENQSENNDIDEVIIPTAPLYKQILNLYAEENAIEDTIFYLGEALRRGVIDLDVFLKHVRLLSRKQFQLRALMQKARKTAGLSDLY
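Steps: Tsg101 binding domain dispensed (10 uM final), compounds pinned in DMSO, FITC-labeled PTAP-motif peptide added (50 nM final); after 20 min binding at room temperature, polarization measured.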
MmCpn inh = Inhibitors of TCP-1 ring complex (TRiC) of Methanococcus maripaludis (MmCpn): qHTS; Chaperonin Mm-Cpn (Methanococcus maripaludis); purified Mm-Cpn ATPase, ADP Transcreener TR-FRET; Potency, µM (top dose mostly 76.9 µM), for inactives: top-dose activity, negative = inhibition, most hits filed as inhibitors; hit rate 0.031% among 330,000; AID 504842, 2011; active = well fitted inhibition curve with a large enough effect; inconclusive = small, poorly fitted or top-dose-only effect; also: potency is read from the fitted curve at half-maximal effect; % is scaled to controls: 0 for no effect and ±100 for the full control effect; nearly all actives have a fitted effect of over 80% in size
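Eu-cryptate anti-ADP/ADP-d2 competition gives a ratio inversely related to ADP. Enzyme at 25 nM was pre-exposed to compound for 10 min, then given 10 uM ATP for 30 min, 37°C throughout.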
Rango-impB inh = qHTS Assay for Inhibitors of Rango (Ran-regulated importin-beta cargo) - Importin beta complex formation | Rango CFP/YFP FRET sensor + importin beta, 45 min | hit rate 0.031% among 340,000 | Potency, µM (titrated, usually from 92.2 µM), for inactives: at the highest dose inhibition of complex formation | AID 540263, 2011 | Importin subunit beta-1 (Homo sapiens), Q14974;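 also: potency is read from the fitted curve at half-maximal effect; 0% = DMSO wells and 100% = buffer wells lacking importin beta; nearly all actives have a fitted effect of over 15% in size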
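FRET biosensor Rango (snurportin 1 IBB between N-terminal EYFP and C-terminal Cerulean), 50 nM in PBS/1 mM DTT/0.02% Tween-20/0.1% BSA, preincubated 5 min RT with compound; 0.125 microM importin beta added, 45 min RT, CFP/YFP FRET ratio read.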
The depositor's hits bear a star; ? = inconclusive; nt = no result shown; [ ] = dose if it differs, or a comment. An excerpt weighted towards active compounds, which were near 2.9% of everything screened. Unless noted, calls follow the shape of the full dose curve.

SMILES | D3 antag | Rango dissoc inh | D3 ag | TSG101-PTAP inh | MmCpn inh | Rango-impB inh
CCC[C@@H](CN1CCC[C@H]1CN1C(N)=NC[C@H]1CC(C)C)N1C[C@@H](Cc2ccccc2)N(CCCC2CCCC2)C1=N | -0.7 | -8.6% | -53.3 | -4.9% | 0.6% | -0.8%
O=S(=O)(CCNCCc1ccccc1)NC1CCCCC1 | -84.5* | -1.1% | -41.7 | -1.7% | nt | 4.2%
Cc1ccc(C(=O)NC(C(=O)OCc2cn3cc(Cl)ccc3n2)C(C)C)cc1 (stereo not given) | 12.6 | -12.7% | 1.5 | -6.8% | 1.4% | 0.3%
CN(C)c1ccc(O)c2c1CC1CC3[C@@H](N(C)C)C(=O)C(C(N)=O)=C(O)[C@]3(O)C(=O)C1=C2O (stereo not given in full) | -8.3 | 2.1% | 3.9 | 2.2% | -2.3% | 3.5%
O=C(CCCN1CCC(n2c(=S)[nH]c3ccccc32)CC1)c1ccc(F)cc1 | nt | nt | -24.8 | nt | nt | nt
O=C(COc1ccc(F)cc1)Nc1nnc(S(=O)(=O)N2CCc3ccccc32)s1 | nt | nt | 2.2 | nt | nt | nt
Cc1ccc(-n2ncc3c(N4CCN(c5ccccc5)CC4)ncnc32)c(C)c1 | 33.1 | -4.1% | 36.5* | -3.6% | 0.5% | -0.3%
O=S(=O)(Nc1cc(F)ccc1F)c1ccc2[nH]c3c(c2c1)CCCCC3 | nt | nt | -5.2 | nt | nt | nt
CN1/C(=C/C(=S)NC(=O)C2(C)CC2(Cl)Cl)C(C)(C)c2ccccc21 (stereo not given) | ? | 0.517µM*[inhibitor] | 1.3 | -3.1% | -3.3% | ?
N#Cc1cccc(C(c2nnnn2C2CCCC2)N2CCCCCC2)c1 (stereo not given) | -53.7* | 8.0% | -4.3 | -5.4% | 0.6% | 1.2%
Cc1ccc2cc(CN(CCN3CCCC3)C(=O)Nc3ccccc3)c(=O)[nH]c2c1C | -67.4* | 0.4% | -10.7 | 0.8% | 0.9% | 0.1%
CCOC(=O)C1=CCC(c2ccccc2C)N(S(=O)(=O)c2ccc(C)cc2)C1 (stereo not given) | -50.3* | nt | -9.0 | nt | nt | nt
COc1cc(NC(=O)Cn2ncc3c([nH]c4ccc(C)cc43)c2=O)cc(OC)c1OC | nt | nt | 4.9 | nt | nt | nt
O=C(NC1CCN(Cc2ccccc2)CC1)c1c(Cl)cccc1Cl | -10.5 | 0.9% | -8.7 | -2.7% | -0.6% | -3.0%
CC1CCC(NC(=O)Cn2c3c(c(-c4ccccc4Cl)cc2=O)CCC3)CC1 (stereo not given) | -76.7* | -11.9% | -11.7 | -3.4% | -2.3% | -3.2%
N#CCCOC1(C#CCN2CCCC2)CCCCC1 | -88.2* | 20.4% | 22.1 | -0.3% | 1.8% | 0.5%
COc1ccc(/C=C/c2nc3ccccc3c(=O)n2-c2cccc(C(F)(F)F)c2)cc1 | nt | nt | -4.6 | nt | nt | nt
Nc1nc(SCc2ccccc2)c2ncn(Cc3ccccc3)c2n1 | 13.4 | 0.6% | -0.3 | -2.7% | nt | -1.5%
COc1ccc(Cn2c(=O)n(-c3ccc(C)cc3)c(=O)c3c2c2cc(C)ccc2n3C)cc1 | nt | nt | 36.6* | nt | nt | nt
Cc1nc2c(OCc3ccc(Cl)cc3Cl)cccn2c1N(C)Cc1cccs1 | -70.7* | nt | -16.7 | nt | nt | nt
COc1ccc(/C=N\NC(=O)CCN2CCN(c3ccccc3)CC2)cc1OC | ? | -7.3% | 15.5 | -2.3% | -0.1% | -4.7%
Cc1ccc(S(=O)(=O)c2nc(-c3cccs3)oc2SCC(=O)Nc2cc(C)cc(C)c2)cc1 | nt | nt | -6.9 | nt | nt | nt
CCOC(=O)C1CCN(C2=NC(=O)/C(=C/c3ccc(Cl)cc3)S2)CC1 | -9.5 | -3.2% | 2.3 | 0.7% | 0.1% | 0.3%
Cc1ccc(CNC(=O)c2nc(S(=O)(=O)Cc3ccc(C)cc3)ncc2Cl)cc1 | nt | nt | -18.5 | nt | nt | nt
Cc1cccn2c(=O)c3cc(C(=O)NCc4ccco4)c(=N)n(CCc4ccccc4)c3nc12 | -11.3 | ? | 10.0 | -4.4% | -4.3% | ?
SMILES | D3 antag | Rango dissoc inh | D3 ag | TSG101-PTAP inh | MmCpn inh | Rango-impB inh
Cc1cccc(OCCNc2cc(N3CCN(CCO)CC3)ccc2[N+](=O)[O-])c1 | -57.7* | -8.1% | -12.8 | 0.2% | -3.2% | -1.6%
COc1ccc(OC)c(-n2nnnc2SCC(=O)Nc2ccc(C(=O)N3CCCCC3)cc2)c1 | 6.5 | 8.7% | 32.9* | -11.3% | -2.7% | -2.0%
CN1CCN(c2ccc(-c3cc(NC=O)c4ncc(-c5ccc(F)cc5)n4c3)cc2)CC1 | ? | nt | -13.5 | nt | nt | nt
O=C(O)C1CC(=O)N(Cc2ccc3c(c2)OCO3)C1 (stereo not given) | -106.0* | 1.5% | -14.2 | nt | 1.4% | -2.3%
COc1ccc(C)c2sc(N(CCN(C)C)C(=O)/C=C/c3cccs3)nc12 | -54.5* | 5.6% | -17.6 | -1.8% | -0.1% | 1.1%
Cc1ccc(-c2nc3c(Cl)cc(C(F)(F)F)cn3c2Cc2ccsc2)cc1 | -58.5* | nt | -1.4 | nt | nt | nt
O=C(NCCN1CCCCC1)c1cc2ccccc2[nH]1 | -71.9* | 9.2% | -14.8 | -5.4% | 1.0% | 5.3%
COc1ccc2c(c1)OC[C@H]1[C@H]2N2C(=O)c3cc(OC)ccc3NC(=O)[C@@]2(C)[C@H]1c1ccccc1 | -52.4* | -17.5% | -2.7 | 0.2% | -15.0% | -3.0%
CCN1C(=O)CS/C1=N\S(=O)(=O)c1ccc(Cl)cc1 | 4.8 | 4.4% | 1.7 | 1.6% | -0.8% | 3.3%
OC(c1cccc(CN2CCCCC2)c1)c1ncc(-c2cccc3ccccc23)[nH]1 (stereo not given) | -53.8* | nt | -18.1 | nt | nt | nt
CN(C)c1ccc(CNC(=O)CN2C(=O)CCn3nc(-c4cn(C)c5ccccc45)cc32)cc1 | nt | nt | -8.5 | nt | nt | nt
O=C(NCc1ccc(F)cc1)c1cc(C2CCCCN2S(=O)(=O)c2cccs2)on1 (stereo not given) | -16.7 | nt | -2.2 | nt | nt | nt
CCOc1ccc(Br)cc1S(=O)(=O)Nc1ccc(C(=O)Nc2ccc(C)cc2)cc1 | 24.3 | 7.7% | -0.5 | -4.5% | -8.8% | 0.0%
Oc1ccccc1-c1nc(NCc2ccco2)c2ccccc2n1 | 12.9 | 24.0% | -1.2 | -10.3% | -14.8% | 11.5%
O=C(c1ccc(Br)cc1)N1CCN(Cc2ccccc2)CC1 | ? | 0.1% | -4.5 | -4.3% | -3.7% | -1.1%
